Measured values from PubChem BioAssay (NCI).
Values joined by “and” are separate entries in the source; they are usually repeats but may differ in a detail not shown here. Identical values can stand only once. The panel holds about 79,000 compounds, 15% with a hit somewhere; the sample as a whole holds those more often. Where a structure was tested more than once in an assay, its records may differ in their call. Active and inactive are the calls of the source. No stated cut-off is given here; in the data, active means growth inhibition above about 70%; inactive means the rest.

Assay: NCI Yeast Anticancer Drug Screen. Data for the bub3 strain (AID 167)
Settings: S. cerevisiae bub3 mutant strain, at 50.0 µM, stronger effect = higher value
In short: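 Yeast carrying a defined mutation is treated with each compound, and growth is compared with that of vehicle-exposed cells to give inhibition.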

SMILES	growth inhibition
O=C1/C(=C/c2ccccc2)CCCC1CN1CCCCC1 (stereo unspecified)	82.9% (active)
C#CCN(Cc1ccc2nc(N)[nH]c(=O)c2c1)c1ccc(C(=O)NC(CCC(=O)O)C(=O)O)cc1 (stereo unspecified)	63.9% (inactive) and 36.5% (inactive)
CCOC1(c2cccc([N+](=O)[O-])c2)c2ccccc2Oc2ccccc21	51.7% (inactive)
O=C(O)CNC(=S)Nc1ccccc1	8.5% (inactive) and 53.4% (inactive)
N/C(=N/N=C/c1cc(Br)cc(Br)c1O)NO	87% (active)
C[Si](C)(C)/C=C/CCNC(C#N)c1ccccc1 (stereo unspecified)	90.1% (active)
CCCCCCCCCCCCCCCCOP(=O)(O)OCC(N)C(=O)O (stereo unspecified)	98.8% (active)
CC1=C(C(=O)NCc2ccccc2)C(c2ccccc2)C(C(=O)NCc2ccccc2)=C(C)N1	87.8% (active)
O=[N+]([O-])c1cc(S(=O)(=O)Nc2ccccc2)ccc1Nc1ccccc1	76.2% (active)
CCOC(=O)C(Br)C(Br)c1ccccc1Cl (stereo unspecified)	99.8% (active)
CCOC(=O)C1=C(C)NC(C)=C(C(=O)OCCNC(=O)c2ccc(N=[N+]=[N-])cc2)C1c1ccccc1C(F)(F)F (stereo unspecified)	57.4% (inactive)
Cc1cc(C)c(NC(=S)NC(=O)c2ccccc2)cc1C	49.6% (inactive)
CNCCCNc1c2ccccc2nc2cccc([N+](=O)[O-])c12	85.8% (active)
COc1c(O)c(C=O)c(Br)c(C=O)c1O	98.9% (active)
Cc1c(C)c(C)c(CSC(=N)N)c(C)c1C	83.2% (active)
O=C(CSC(=S)N1CCCCC1)Nc1nc2c(s1)CCCC2	86.5% (active)
CNC(=O)OCc1c(COC(=O)NC)c(-c2ccc(Cl)cc2)n2c1CCC2	23% (inactive)
CC(=O)OC1CC2C(C)(C)C(=O)C=C[C@]2(C)C2CCC3(C)C(=CCC3[C@H](CO)C[C@H](O)C(=O)C(C)(C)O)[C@]12C (stereo partly specified)	38.1% (inactive)

SMILES	growth inhibition
C[C](C)(C)[Ge]([O][Ge]([c]1ccccc1)[c]1ccccc1)([O][Ge]([c]1ccccc1)[c]1ccccc1)[C](C)(C)C	76.7% (active)
CCc1c(Cl)c(C)cc(O)c1Cl	92.6% (active)
Cc1nc(Nc2ccccc2[N+](=O)[O-])sc1C(=O)CC(=O)C(=O)Nc1c(C(C)C)cccc1C(C)C	41.2% (inactive)
O=[N+]([O-])c1cccc2nc3ccccc3c(NCCCn3ccnc3[N+](=O)[O-])c12	58.4% (inactive)
CCCCCCC(O)CNCc1ccnc2ccc(OC)cc12 (stereo unspecified)	83.7% (active)
Cc1c2cccc(Sc3ccccc3)c2c2c3c(cccc13)[S+](c1ccccc1)C2 (stereo unspecified)	95.2% (active)
C=C1CCC(O)C/C1=C/C=C1\CCCC2(C)C1CCC2C(C)CCCC(C)C (stereo unspecified)	24.1% (inactive)
NC1=NNC2(C(N)=N1)c1ccccc1-c1ccccc12	45.1% (inactive)
COc1cc2cc3c4cc(OC)c(OC)cc4cc[n+]3c(C)c2cc1OC	79.8% (active)
COC(=O)NC1C(C)OC(OC2C/C=C(/C)C3C=CC4C(OC5CC(OC6CC(O)C(OC7CC(O)C(OC)C(C)O7)C(C)O6)C(O)C(C)O5)C(C)CC(C)C4C3(C)/C(O)=C3\C(=O)OC4(CC(C)C(CO)=CC4/C=C\2C)C3=O)CC1(C)[N+](=O)[O-] (stereo unspecified)	10.7% (inactive)
O=C1CSC(c2cccc(Cl)c2)N1c1ccc(-c2ccc(-n3c(-c4ccccc4)nc4ccccc4c3=O)cc2)cc1 (stereo unspecified)	86.8% (active)
CCOC(=O)C(C(=O)OCC)=P(c1ccccc1)(c1ccccc1)c1ccccc1	5% (inactive)
COc1ccc(N=CN(C)C)c(C)c1	91.9% (active)
Cc1cc(S(=O)(=O)Nc2nnc3cnc4ccccc4n23)c(S)cc1Cl	-18.8% (inactive)
CN(C)[C@@H]1C(=O)C(C(N)=O)=C(O)[C@@]2(O)C(=O)C3=C(O)c4c(O)cccc4C[C@H]3C[C@@H]12	89% (active)
O=[N+]([O-])c1ccc2c(c1)/C(=N/N=C1c3ccccc3Cc3ccccc31)c1cc([N+](=O)[O-])cc([N+](=O)[O-])c1-2	85.9% (active)
Cc1nc2c(Br)cc(Br)cc2c(=O)n1-c1ccccc1NC1OCC(O)C(O)C1O (stereo unspecified)	97.2% (active) and 78.4% (active)
Cc1cc(N(CCOS(C)(=O)=O)CCOS(C)(=O)=O)ccc1C=Nc1ccc(-c2nc(Cc3ccccc3)sc2C)cc1	84.2% (active) and 37% (inactive)
